Measurements reported in PubChem BioAssay.
Several values for one entry are separate records, joined by “and”; a condition that tells them apart may be missing. Equal entries are not always repeated. For some of these results: Potency and affinity values are given separately. Some structures have more than one record in an assay (separate samples or runs), and their calls can disagree. Activity calls are given as the source filed them. Unless noted, no rule for the calls is given here.

Key:
[1] = antimalarial activity against Dd2 strain (AID 2302;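 active = growth inhibition above 50% at the single 2 µM test dose, taken to imply half-maximal potency below 2 µM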;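 also: 0% = DMSO untreated growth and 100% = chloroquine plus artemisinin killed control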); conditions: P. falciparum Dd2 in RBCs, LDH growth readout, 72 h; at 2 µM; stronger effect = higher value
[2] = human hepatoma cell viability loss – ATP luminescence, cytotoxicity control for P. falciparum antimalarial project, primary screen (AID 2303;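 active = inhibition above 50%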;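 also: 0% = DMSO wells and 100% = digitonin-killed cells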); conditions: HepG2 viability, 24-48 h, at 10 µM, stronger effect = higher value
[3] = target: L-lactate dehydrogenase (Plasmodium falciparum (isolate CDC / Honduras)) (UniProt Q27743); experiment: PfLDH activity inhibition – cell lysate, 3D7 strain, counter-screen for P. falciparum growth inhibition project (AID 2304);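 also: 0% = vehicle and 100% = reference inhibitor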; conditions: P. falciparum 3D7 crude extract, LDH APAD/NBT absorbance; at 2 µM; stronger effect = higher value
[4] = inhibition of 3D7 malaria parasite growth – strain 3D7 (AID 2306);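 also: 0% = DMSO wells and 100% = chloroquine plus artemisinin control wells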; conditions: P. falciparum 3D7 erythrocytic growth, LDH absorbance, 72 h; at 2 µM; stronger effect = higher value
[5] = target: Calcium-dependent protein kinase 1 (Plasmodium falciparum (isolate 3D7)) (UniProt P62344); experiment: PfCDPK1 kinase inhibitors, biochemical, TCAMS library (AID 1159585; cut-off not given, nearly all actives have IC50 up to about 0.98 µM;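 also: inhibitors leave more ATP so luminescence rises with inhibition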); conditions: recombinant PfCDPK1, Kinase-Glo ATP depletion luminescence
[6] = target: Plasmodium falciparum protein kinase 6 (PK6, PF3D7_1337100) (UniProt Q8IDW1); experiment: PfPK6 kinase inhibitors, biochemical, TCAMS library (AID 1159586); conditions: recombinant PfPK6, Kinase-Glo ATP depletion luminescence
[7] = target: Protein kinase 7 (PK7), Plasmodium falciparum 3D7 (PF3D7_0213400) (UniProt Q7YTF7); experiment: inhibition of Plasmodium PK7 catalytic activity – biochemical, TCAMS antimalarial set, Kinase-Glo luminescence (AID 1159587); conditions: recombinant PfPK7, Kinase-Glo ATP depletion luminescence
[8] = target: Calcium-dependent protein kinase 4 (Plasmodium falciparum (isolate 3D7)) (UniProt Q8IBS5); experiment: PfCDPK4 kinase inhibitors, biochemical, TCAMS library (AID 1159588; cut-off not given, nearly all actives have IC50 up to about 0.91 µM); conditions: recombinant PfCDPK4, Kinase-Glo ATP depletion luminescence
Calcium-dependent protein kinase 4 (Plasmodium falciparum (isolate 3D7)), sequence (Q8IBS5 whole entry, looked up): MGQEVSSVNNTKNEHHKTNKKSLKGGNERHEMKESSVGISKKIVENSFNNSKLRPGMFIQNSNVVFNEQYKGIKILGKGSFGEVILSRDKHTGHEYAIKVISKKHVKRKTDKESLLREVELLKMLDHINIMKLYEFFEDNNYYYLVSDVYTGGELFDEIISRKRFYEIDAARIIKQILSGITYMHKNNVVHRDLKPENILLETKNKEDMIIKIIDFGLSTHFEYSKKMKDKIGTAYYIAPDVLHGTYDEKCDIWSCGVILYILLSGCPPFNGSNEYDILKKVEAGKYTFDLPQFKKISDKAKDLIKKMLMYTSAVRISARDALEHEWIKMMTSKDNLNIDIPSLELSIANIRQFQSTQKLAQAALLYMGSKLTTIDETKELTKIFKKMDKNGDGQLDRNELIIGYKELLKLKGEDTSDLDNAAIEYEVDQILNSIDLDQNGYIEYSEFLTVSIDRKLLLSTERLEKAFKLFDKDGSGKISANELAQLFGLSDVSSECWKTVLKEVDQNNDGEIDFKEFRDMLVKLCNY

Plasmodium falciparum protein kinase 6 (PK6, PF3D7_1337100), sequence (Q8IDW1 1-305): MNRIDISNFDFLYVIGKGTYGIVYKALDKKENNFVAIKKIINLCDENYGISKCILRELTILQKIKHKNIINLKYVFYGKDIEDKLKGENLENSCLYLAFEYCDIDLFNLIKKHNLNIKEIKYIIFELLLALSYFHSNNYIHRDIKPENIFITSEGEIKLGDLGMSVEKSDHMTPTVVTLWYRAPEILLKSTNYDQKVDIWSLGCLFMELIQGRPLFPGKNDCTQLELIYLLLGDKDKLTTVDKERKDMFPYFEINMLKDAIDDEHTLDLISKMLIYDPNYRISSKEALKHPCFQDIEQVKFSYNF
L-lactate dehydrogenase (Plasmodium falciparum (isolate CDC / Honduras)), sequence (Q27743 whole entry, looked up): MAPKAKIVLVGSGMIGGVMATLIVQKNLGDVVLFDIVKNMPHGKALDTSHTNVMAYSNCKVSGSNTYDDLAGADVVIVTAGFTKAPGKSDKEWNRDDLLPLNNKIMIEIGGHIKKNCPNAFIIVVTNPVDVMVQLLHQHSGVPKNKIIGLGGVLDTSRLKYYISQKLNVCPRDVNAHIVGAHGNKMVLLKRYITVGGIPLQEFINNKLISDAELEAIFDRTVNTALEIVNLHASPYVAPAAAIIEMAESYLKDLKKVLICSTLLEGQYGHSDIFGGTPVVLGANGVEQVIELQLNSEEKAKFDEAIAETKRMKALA
Protein kinase 7 (PK7), Plasmodium falciparum 3D7 (PF3D7_0213400), sequence (Q7YTF7 1-343): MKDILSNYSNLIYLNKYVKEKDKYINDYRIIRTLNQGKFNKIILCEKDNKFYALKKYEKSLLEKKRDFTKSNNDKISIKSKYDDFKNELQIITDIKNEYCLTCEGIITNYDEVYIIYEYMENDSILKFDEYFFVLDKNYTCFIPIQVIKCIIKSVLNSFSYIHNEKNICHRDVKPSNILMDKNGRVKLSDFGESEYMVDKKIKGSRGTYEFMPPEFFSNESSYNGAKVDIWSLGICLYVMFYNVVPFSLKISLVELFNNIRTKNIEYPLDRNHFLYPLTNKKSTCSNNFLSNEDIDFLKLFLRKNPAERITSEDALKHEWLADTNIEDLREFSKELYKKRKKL
Calcium-dependent protein kinase 1 (Plasmodium falciparum (isolate 3D7)), sequence (P62344 whole entry, looked up): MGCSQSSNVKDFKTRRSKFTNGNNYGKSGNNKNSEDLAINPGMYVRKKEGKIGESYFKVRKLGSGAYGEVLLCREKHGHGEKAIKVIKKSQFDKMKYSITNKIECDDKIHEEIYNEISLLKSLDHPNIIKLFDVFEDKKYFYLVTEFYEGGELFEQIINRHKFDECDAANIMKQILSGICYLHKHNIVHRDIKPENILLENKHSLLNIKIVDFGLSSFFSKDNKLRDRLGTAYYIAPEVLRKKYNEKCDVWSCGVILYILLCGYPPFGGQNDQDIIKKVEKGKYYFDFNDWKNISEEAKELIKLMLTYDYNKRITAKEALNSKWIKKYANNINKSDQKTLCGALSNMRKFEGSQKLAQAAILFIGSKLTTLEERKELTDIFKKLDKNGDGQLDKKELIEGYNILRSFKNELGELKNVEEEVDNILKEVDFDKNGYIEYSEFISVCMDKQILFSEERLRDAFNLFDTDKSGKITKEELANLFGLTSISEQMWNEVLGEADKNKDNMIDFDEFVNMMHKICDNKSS

O=C(/C=C/c1cccc(F)c1)NC1CCC(CN2CCC(c3c[nH]c4ccccc34)CC2)CC1 (centres undefined)
active: growth inhibition [4] 98% and 99%
inactive: growth inhibition [1] 31% and 28% | inhibition [2] 39% and 35% | inhibition [3] -1% and 0% | outcome [5] | outcome [6] | outcome [7] | outcome [8]

CO[C@@H]1C[C@@H](C(=O)Nc2ccccc2)N(c2ccc(C#N)c3ccccc23)C1
active: growth inhibition [1] 100% | growth inhibition [4] 98%
inactive: inhibition [2] 7% | inhibition [3] 6% | outcome [5] | outcome [6] | outcome [7] | outcome [8]

N#Cc1c(Cl)cccc1Oc1ccc(S(=O)(=O)N2CCC(CN3CCC(c4c[nH]c5ccccc45)CC3)CC2)cc1
inactive: inhibition [2] 36% | inhibition [3] 4% | outcome [5] | outcome [6] | outcome [7] | outcome [8]
active: growth inhibition [1] 67% | growth inhibition [4] 100%

O=C(/C=C/c1ccc(Cl)c(Cl)c1)NCC1CCC(N2CCC(c3c[nH]c4ccccc34)CC2)CC1 (centres undefined)
active: growth inhibition [1] 95% | growth inhibition [4] 101%
inactive: inhibition [2] 48% | inhibition [3] -1% | outcome [5] | outcome [6] | outcome [7] | outcome [8]

CC[C@H]1CN2CC[C@@H]1C[C@H]2[C@H](O)c1cc(N2CCOCC2)nc2ccc(OC)cc12
active: growth inhibition [1] 99% | growth inhibition [4] 99%
inactive: inhibition [2] 10% | inhibition [3] 3% | outcome [5] | outcome [6] | outcome [7] | outcome [8]

CNCCc1c(O)ccc2ccccc12
active: growth inhibition [4] 94%
inactive: growth inhibition [1] -1% | inhibition [2] 6% | inhibition [3] 2% | outcome [5] | outcome [6] | outcome [7] | outcome [8]

Cc1nc(-c2ccc(-c3ccc(C(=O)Nc4ccc5c(c4)C4(CCNCC4)CO5)cc3)c(C)c2)no1
inactive: growth inhibition [1] 15% | inhibition [2] 37% | inhibition [3] -3% | outcome [5] | outcome [6] | outcome [7] | outcome [8]
active: growth inhibition [4] 90%

CC(=O)N(Cc1cccc(-c2cccc(CNCCc3ccccc3)c2)c1)C1CCN(Cc2ccccc2)CC1
inactive: inhibition [2] 22% | inhibition [3] -3% | outcome [5] | outcome [6] | outcome [7] | outcome [8]
active: growth inhibition [1] 57% | growth inhibition [4] 100%

Cc1[nH]c2cc(F)ccc2c1C1=CCN(CCCCC2(C)C(=O)Nc3ccccc32)CC1 (centres undefined)
inactive: inhibition [2] 13% | inhibition [3] -8% | outcome [5] | outcome [6] | outcome [7] | outcome [8]
active: growth inhibition [1] 90% | growth inhibition [4] 93%

CC(Cc1ccc(OCc2ccccc2)c(Cl)c1)NCC(O)c1cccc(C(F)(F)F)c1 (centres undefined)
active: growth inhibition [1] 95% | growth inhibition [4] 97%
inactive: inhibition [2] -2% | inhibition [3] -4% | outcome [5] | outcome [6] | outcome [7] | outcome [8]

COc1ccc(CC(C)NCC(O)c2ccc(Cl)c(Cl)c2)cc1 (centres undefined)
active: growth inhibition [1] 96% | growth inhibition [4] 98%
inactive: inhibition [2] 0% | inhibition [3] 6% | outcome [5] | outcome [6] | outcome [7] | outcome [8]

Cc1ccc2c(C3=CCN(CCCCC4(C)C(=O)Nc5c(F)cccc54)CC3)c(C)[nH]c2c1 (centres undefined)
active: growth inhibition [1] 89% | growth inhibition [4] 95%
inactive: inhibition [2] 5% | inhibition [3] -4% | outcome [5] | outcome [6] | outcome [7] | outcome [8]

COC(=O)c1ccc(CC(C)NCC(O)c2ccc3ccc4ccccc4c3c2)cc1 (centres undefined)
active: growth inhibition [1] 97% | growth inhibition [4] 100%
inactive: inhibition [2] 21% | inhibition [3] -2% | outcome [5] | outcome [6] | outcome [7] | outcome [8]

Oc1ccc2[nH]cc(C3=CCN(Cc4ccccc4)CC3)c2c1
active: growth inhibition [1] 67% | growth inhibition [4] 94%
inactive: inhibition [2] 1% | inhibition [3] 7% | outcome [5] | outcome [6] | outcome [7] | outcome [8]

O=C(c1ccccc1)[C@H]1C[C@@H]1CN1CC=C(c2c[nH]c3ccccc23)CC1
inactive: inhibition [2] 4% | inhibition [3] -6% | outcome [5] | outcome [6] | outcome [7] | outcome [8]
active: growth inhibition [1] 73% | growth inhibition [4] 95%

Cc1[nH]c2ccccc2c1C1=CCN(CCN2CCOc3c(Br)cccc3C2=O)CC1
inactive: inhibition [2] 15% | inhibition [3] -3% | outcome [5] | outcome [6] | outcome [7] | outcome [8]
active: growth inhibition [1] 76% | growth inhibition [4] 97%

Cc1[nH]c2c(C)cc(NS(C)(=O)=O)cc2c1C1CCN(CC2CCN(C(=O)/C=C/c3ccc(Cl)c(Cl)c3)CC2)CC1
active: growth inhibition [1] 99% | growth inhibition [4] 100%
inactive: inhibition [2] 33% | inhibition [3] 1% | outcome [5] | outcome [6] | outcome [7] | outcome [8]

CN1CCC(O)(c2ccc(Br)cc2)C(C(O)c2ccc(Br)cc2)C1 (centres undefined)
active: growth inhibition [1] 99% | growth inhibition [4] 98%
inactive: inhibition [2] 28% | inhibition [3] -5% | outcome [5] | outcome [6] | outcome [7] | outcome [8]

CCCCCCCSc1ccc(CC(C)NCC(O)c2cccc(Cl)c2)cc1 (centres undefined)
inactive: inhibition [3] -3% | outcome [5] | outcome [6] | outcome [7] | outcome [8]
active: growth inhibition [1] 99% | inhibition [2] 94% | growth inhibition [4] 100%

C/C=C1\CN2CC[C@H]1C[C@H]2[C@H](O)c1ccnc2ccc(OC)cc12
inactive: inhibition [2] -12% and -9% | inhibition [3] 4% and -10% | outcome [5] | outcome [6] | outcome [7] | outcome [8]
active: growth inhibition [4] 102% and 99%
45% (inactive) and 61% (active): growth inhibition [1]

Cc1cccc2c(C3CCN(CC4CCC(NC(=O)/C=C/c5ccc(Cl)c(Cl)c5)CC4)CC3)c[nH]c12 (centres undefined)
active: inhibition [2] 97% | growth inhibition [4] 92%
inactive: growth inhibition [1] 49% | inhibition [3] -4% | outcome [5] | outcome [6] | outcome [7] | outcome [8]

NCc1ccc(-c2ccccc2CN(C(=O)Nc2ccccc2)C2CCN(Cc3ccccc3)CC2)cc1
active: growth inhibition [4] 100%
inactive: growth inhibition [1] 35% | inhibition [2] 36% | inhibition [3] 3% | outcome [5] | outcome [6] | outcome [7] | outcome [8]

O=C(/C=C/c1ccc(Cl)c(Cl)c1)NCCCCCN1[C@@H]2CC[C@H]1CC(c1c[nH]c3ccc(O)cc13)C2 (some centres undefined)
active: growth inhibition [4] 100% and 91%
inactive: growth inhibition [1] -1% and 20% | inhibition [2] 26% and 9% | inhibition [3] 2% and -6% | outcome [5] | outcome [6] | outcome [7] | outcome [8]
